Screening data: PubChem, National Center for Advancing Translational Sciences (NCATS)
Hits are enriched below; roughly 11% of the tested compounds scored in any of these assays.
PNC inhibitor = blocks assembly of the perinucleolar compartment; PC3M PTB-GFP, PNC prevalence imaging, 16 h; stronger effect = lower value; activity change (PNC), negative = inhibition, % at 10 µM; actives 3.1% (n = 140,000);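 active = readout at or below -70, meaning at least 70% loss of cells showing the perinucleolar compartment, a nuclear body marking cancer cells; inconclusive = readout between -30 and a set limit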;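 also: plate controls were DMSO wells for no effect and camptothecin positive control wells for full effect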
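PC3M cells stably expressing PTB-GFP, 750–1000 cells/well, treated 16 h at 37 °C with compound (23 nl of library stock), in duplicate. After paraformaldehyde fixation and Hoechst stain, imaged at 20x; PNC prevalence scored by image analysis.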
HPGD block = HPGD (human) dehydrogenase inhibition | P15428 | AID 894 | purified HPGD, NADH fluorescence kinetic, PGE2 substrate | Potency, µM, for the others: top-dose activity change, negative = inhibition, usual class: inhibitors | actives 4.3% (n = 150,000); also: potency is read from the fitted curve at half-maximal effect
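20 nM HPGD preincubated 15 min at room temperature with compound in 50 mM Tris-HCl pH 8, 0.01% Tween 20. Started with 1 mM NAD+ and 30 uM prostaglandin E2; NADH fluorescence (360/450 nm) read 5 times over 30-s intervals, last minus first.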
ALDH1A1 block = inhibitors of human aldehyde dehydrogenase 1A1 | P00352 | Potency, µM (series often up to 75.3 µM), for inactives: at the highest dose activity, negative = inhibition, most hits filed as inhibitors | actives 7.3% (n = 220,000) | Purified ALDH1A1, NADH fluorescence, propionaldehyde substrate;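 also: potency is read from the fitted curve at half-maximal effect; plate controls were no enzyme wells and a reference inhibitor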
Target sequence (P00352 whole entry, looked up): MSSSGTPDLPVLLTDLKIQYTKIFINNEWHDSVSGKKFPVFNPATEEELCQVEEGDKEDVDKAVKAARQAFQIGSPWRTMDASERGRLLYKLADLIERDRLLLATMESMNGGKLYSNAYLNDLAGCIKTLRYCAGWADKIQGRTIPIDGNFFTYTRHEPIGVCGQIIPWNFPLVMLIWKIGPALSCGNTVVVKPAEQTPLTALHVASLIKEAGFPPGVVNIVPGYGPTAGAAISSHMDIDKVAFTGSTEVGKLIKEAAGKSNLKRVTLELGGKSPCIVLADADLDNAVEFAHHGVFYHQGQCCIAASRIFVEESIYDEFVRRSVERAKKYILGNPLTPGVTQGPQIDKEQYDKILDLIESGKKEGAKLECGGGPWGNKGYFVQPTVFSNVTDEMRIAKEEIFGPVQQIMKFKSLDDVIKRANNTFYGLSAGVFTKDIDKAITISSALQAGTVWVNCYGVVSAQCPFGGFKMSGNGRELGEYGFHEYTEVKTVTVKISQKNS
Starred values were filed as active, the others as inactive; [ ] = remark or other dose. Unless noted, calls follow the shape of the dose curve; as a rule, active = well fitted inhibition curve with a large enough effect (not every such curve was filed as active); inconclusive = small, poorly fitted or top-dose-only effect, or another doubt; inactive = no such curve, though single readings can be large or run the other way. Unless noted, % is scaled to controls: 0 for no effect and ±100 for the full control effect.

Screening Nc1nnc(CCC2CCCCC2)s1 returned PNC inhibitor 39.9, HPGD block -6.0% and ALDH1A1 block -6.1%.
`COc1ccc(CCNC(=O)CSc2nc(C)nc3c2c(=O)n(C)c(=O)n3C)cc1OC` gave PNC inhibitor -7.1, HPGD block -9.0% and ALDH1A1 block -0.2%.
For CC(N)CCCC(C)(C)O (centres undefined) the results were HPGD block -3.9% and ALDH1A1 block -0.4%.
`COc1ccc(CNc2oc(COc3ccc(Cl)cc3)nc2C#N)cc1` gave PNC inhibitor -11.1, HPGD block -22.9% and ALDH1A1 block -5.2%.
O=C(NCCCCNC(=O)c1ccc(Br)s1)c1ccc(Br)s1 was read as PNC inhibitor inconclusive, HPGD block 1.4% and ALDH1A1 block 5.6%.
For CC1(C)c2ccccc2N2CCC(=O)NC21/C=C/c1ccco1 (centres undefined) the results were PNC inhibitor 0.2, HPGD block -7.6% and ALDH1A1 block 1.4%.
For Nc1nc(SCC(=O)NCc2ccccc2)n[nH]1 the results were PNC inhibitor 19.0, HPGD block -15.9% and ALDH1A1 block 3.4%.
CCOC(=O)/C(N=Nc1c(Br)cc(Br)cc1Br)=C(\C)O was read as PNC inhibitor inconclusive, HPGD block -8.8% and ALDH1A1 block 4.7%.
Screening Cc1noc(C)c1CSc1nc2ccccc2c(=O)n1-c1ccc(Cl)cc1 returned PNC inhibitor -29.8, HPGD block -6.0% and ALDH1A1 block 6.2%.
For CCC(=O)c1ccc(N2CCC(C)CC2)c(F)c1 the results were ALDH1A1 block 5.1%.
O=c1c2ccccc2nc(N/N=C/c2c(O)ccc3ccccc23)n1O was read as PNC inhibitor -19.1, HPGD block 22.4µM* and ALDH1A1 block inconclusive.
Screening O=C(CN1CCN(c2ccccc2)CC1)Nc1ccc2c(c1)OCCO2 returned ALDH1A1 block 8.7%.
CC(C)NC(=O)c1ccc(COCC(F)(F)C(F)F)cc1 was read as PNC inhibitor -4.6, HPGD block -19.8% and ALDH1A1 block 2.6%.
`c1ccc(Cn2nnnc2C(c2ccncc2)N2CCOCC2)cc1` (centres undefined) gave PNC inhibitor -13.1, HPGD block -5.5% and ALDH1A1 block 5.7%.
For COC(=O)c1[nH]c2cccc(OC)c2c1NC(=O)C(C)N1CCC(C)CC1 (centres undefined) the results were PNC inhibitor -1.8, HPGD block inconclusive and ALDH1A1 block inconclusive.
`COC(=O)c1ccc(C(NC(=O)OCc2ccccc2)/C(I)=C/[C@@H](C)C(=O)NCC2CC2)cc1` (some centres undefined) gave HPGD block 14.1µM* and ALDH1A1 block -10.6%.
Screening CC/C(=N/NC(=O)c1ccccc1)c1ccc(OCCN2CCOCC2)cc1 returned PNC inhibitor -12.1, HPGD block -23.1% and ALDH1A1 block 10µM*.
COc1cc(OC)c(C#N)c(S(=O)Cc2ccccc2)c1 (centres undefined) was read as PNC inhibitor 31.7, HPGD block -4.1% and ALDH1A1 block 14.1µM*.
For CC(C)(C)C(=O)N1CCN(c2c(Cl)cccc2[N+](=O)[O-])CC1 the results were PNC inhibitor -6.2, HPGD block -6.0% and ALDH1A1 block 19.9%.
Screening O=C(O)c1ccc(Nc2nc3c(s2)CCCC3)cc1 returned ALDH1A1 block -1.6%.
`COc1ccccc1C(=O)Oc1cc(C)[nH]c(=O)c1[N+](=O)[O-]` gave ALDH1A1 block 4.8%.
COc1ccc(C2=[N+]([O-])C(C)(C)N(O)C2C)cc1 (centres undefined) was read as PNC inhibitor 105.2, HPGD block -13.8% and ALDH1A1 block 5.0%.
`CC(C)C(=O)Nc1ccc(C(=O)N2CCCCCC2)cc1` gave PNC inhibitor -1.6, HPGD block 2µM* and ALDH1A1 block 0.0%.
`Nc1nc(SCc2ccccc2Cl)cc(C(=O)O)n1` gave HPGD block -21.5% and ALDH1A1 block -0.1%[13.5 µM].
For Cc1noc(C)c1CSc1ccc2ccccc2n1 the results were PNC inhibitor -118.9*, HPGD block -21.9% and ALDH1A1 block -0.6%.
O=C(NCCO)C1CCN(C(=O)c2ccc(-c3ccccc3)cc2)CC1 was read as ALDH1A1 block -6.4%.
Screening Cc1onc(-c2ccccc2)c1C(=O)NC(=S)NNC(=O)c1ccccc1O returned PNC inhibitor -95.0*, HPGD block -7.5% and ALDH1A1 block 0.0%.
CCOC(=O)c1nnn(CC(=O)Nc2cc(F)ccc2F)c1C(=O)OCC was read as PNC inhibitor 47.0, HPGD block -15.1% and ALDH1A1 block 14.9%.
COc1ccccc1C(=O)NNC(=S)NC(=O)c1sc2ccccc2c1Cl was read as PNC inhibitor -25.3, HPGD block -10.3% and ALDH1A1 block -11.1%.
`CC(C)C[C@@H](CC(=O)N[C@@H](CCC(=O)O)CC(=O)O)NC(=O)[C@@H]1CNCC[C@H]1NC(=O)C[C@@H](NC(=O)C[C@H](Cc1c[nH]c2ccccc12)NC(=O)[C@@H]1CNCC[C@H]1N)C(C)C` gave HPGD block -5.3% and ALDH1A1 block -16.1%.
Screening Cc1cc2c(cc1Cl)N(C(=O)Nc1ccnc3ccccc13)CC2 returned HPGD block -9.0% and ALDH1A1 block -9.4%.
`Cc1ccsc1/C=C1\SC(N2CC(C)OC(C)C2)=NC1=O` (centres undefined) gave PNC inhibitor 18.3, HPGD block -15.6% and ALDH1A1 block 17.8µM*.
Screening O=C1NCCN/C1=C\C(=O)c1ccc(Cl)cc1 returned ALDH1A1 block 5.3%.
Screening CCc1nn2cc(C(=O)c3cc(C)ccc3O)cnc2c1-c1ccc(F)cc1 returned PNC inhibitor inconclusive, HPGD block 15.8µM* and ALDH1A1 block inconclusive.
Screening COC(=O)N[C@H](C[N+](=O)[O-])C(C)(C)C returned HPGD block -1.4% and ALDH1A1 block -0.7%.
O=[N+]([O-])c1cccc(/C=C/C=N/Nc2nc(N3CCCCC3)nc(N3CCCCC3)n2)c1 was read as ALDH1A1 block 9.7%.
For Cc1ccc(S(=O)(=O)NNC(=O)c2ccc(O)cc2)cc1 the results were PNC inhibitor -23.3, HPGD block -2.3% and ALDH1A1 block -11.5%.
Screening Clc1ccc(Cl)c(-c2nn3c(COc4ccccc4)nnc3s2)c1 returned PNC inhibitor -1.9, HPGD block 10µM* and ALDH1A1 block 3.55µM*.
`c1cc(NNc2cccc(-c3nn[nH]n3)c2)cc(-c2nn[nH]n2)c1` gave HPGD block -4.9% and ALDH1A1 block inconclusive.
For O=C(CSc1nnc(-c2ccco2)n1-c1ccccc1)N1CCOCC1 the results were PNC inhibitor inconclusive, HPGD block 0.3% and ALDH1A1 block 4.3%.
Cc1cc2nc(SCCOC(=O)Nc3ccc(Cl)cc3)nc(C)c2cc1C was read as PNC inhibitor -17.6, HPGD block 14.1µM* and ALDH1A1 block 3.3%.
For COc1ccccc1NC(=O)CSc1nnc(CCNC(=O)c2ccc(C)cc2)n1C the results were ALDH1A1 block -6.5%.
